Data as given in PubChem BioAssay AID720597 (Broad Institute, 2013).
Results with a measured potency or affinity are listed apart. Calls of active or inactive are those of the source.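 Rule for the calls: active = fitted half-maximal dose no more than twice the top valid tested dose, for compounds that lower signal; inconclusive = fit invalid, or curve flat with activity between -70 and -30; inactive = potency past limit, curve flat within ±30, or signal increasing.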

Target: NAD-dependent protein deacylase sirtuin-5, mitochondrial (Homo sapiens) (UniProt Q9NXA8)
Assay: SIRT5 deacylase inhibitors, dose response, biochemical, fluorescence imaging, cherry-pick, set 6 (AID 720597);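 note: lower AMC signal can also come from blocking the trypsin step; 0% = median of neutral control wells and -100% = median of positive control wells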
Settings: Purified SirT5, succinyl-peptide-AMC/trypsin fluorescence; series mostly up to 15 µM; activity change, negative = inhibition: at the top concentration

Chain of NAD-dependent protein deacylase sirtuin-5, mitochondrial (Homo sapiens) (Q9NXA8 whole entry, looked up): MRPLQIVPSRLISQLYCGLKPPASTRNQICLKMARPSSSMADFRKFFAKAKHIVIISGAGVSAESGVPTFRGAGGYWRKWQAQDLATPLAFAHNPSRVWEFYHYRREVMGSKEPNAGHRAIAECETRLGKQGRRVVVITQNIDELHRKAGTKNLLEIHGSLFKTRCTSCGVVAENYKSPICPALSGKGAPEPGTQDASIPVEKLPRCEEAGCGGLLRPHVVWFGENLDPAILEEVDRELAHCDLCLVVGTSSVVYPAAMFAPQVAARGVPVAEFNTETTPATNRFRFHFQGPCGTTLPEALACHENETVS

Activity change, negative = inhibition, inactive:
COc1ccc(CN(C)C[C@H]2OCCCC[C@@H](C)Oc3ccc(NC(=O)NC4CCCCC4)cc3C(=O)N([C@H](C)CO)C[C@H]2C)cc1 -22.3%
CCCC#Cc1ccc([C@H]2[C@@H](CO)N3CCCCN(S(=O)(=O)Cc4ccccc4)C[C@@H]23)cc1 6.68%
C[C@@H]1CN([C@H](C)CO)S(=O)(=O)c2ccc(C#Cc3cccc(F)c3)cc2O[C@@H]1CN(C)CC1CC1 -28.8%
CC(C)NC(=O)Nc1ccc2c(c1)C(=O)N([C@H](C)CO)C[C@H](C)[C@@H](CN(C)Cc1ccc(Cl)c(Cl)c1)O2 7.9%
C[C@H]1CN([C@@H](C)CO)S(=O)(=O)c2ccc(C#Cc3ccc(F)cc3)cc2O[C@H]1CN(C)S(=O)(=O)c1ccc(F)cc1 -20%
COc1ccccc1NC(=O)N[C@H]1CC[C@H](CCNC(=O)c2ccc3c(c2)OCO3)O[C@@H]1CO -8.95%
COc1ccc(NC(=O)Nc2cccc3c2O[C@@H](CN(C)Cc2ccc(C(F)(F)F)cc2)[C@@H](C)CN([C@H](C)CO)C3=O)cc1 -31.3%
O=C(NCC[C@H]1CC[C@@H](NS(=O)(=O)c2cccc(F)c2)[C@H](CO)O1)C1CCOCC1 14.3%
C[C@@H]1CN([C@H](C)CO)C(=O)c2cc(Br)cnc2O[C@@H]1CN(C)Cc1cncnc1 -2.29% [at 13.5 µM]
COc1ccc(S(=O)(=O)Nc2ccc3c(c2)CC(=O)N([C@@H](C)CO)C[C@@H](C)[C@H](CN(C)CC2CCCCC2)O3)cc1 -30.6%
C[C@@H]1CN([C@H](C)CO)C(=O)Cc2cc(NC(=O)Nc3ccc(F)cc3)ccc2O[C@@H]1CN(C)C 1.73%
CCCC(=O)Nc1ccc2c(c1)OC[C@H](C)N(Cc1ccccc1)C[C@@H](C)[C@H](OC)CN(C)C2=O -11.5%
O=C(CN1CCOCC1)NCC[C@H]1CC[C@@H](NS(=O)(=O)c2ccc(Cl)cc2)[C@@H](CO)O1 -11.2%
C[C@H](CO)N1C[C@H](C)[C@@H](CN(C)S(=O)(=O)c2ccccc2F)Oc2cc(C#Cc3cccc(F)c3)ccc2S1(=O)=O 7.3%
Cc1ccc(S(=O)(=O)N(C)C[C@H]2OCCCC[C@H](C)Oc3ccc(NS(=O)(=O)c4ccccc4)cc3C(=O)N([C@@H](C)CO)C[C@@H]2C)cc1 -9.79%
COc1ccc(S(=O)(=O)N(C)C[C@H]2OCCCC[C@@H](C)Oc3ccc(NS(=O)(=O)c4ccc(F)cc4)cc3C(=O)N([C@H](C)CO)C[C@H]2C)cc1 4.18%
Cc1ccc(NC(=O)C2CC(=O)n3ncnc3N2)cc1 (centres undefined) 1.3% [at 18 µM]
C[C@@H]1CN([C@@H](C)CO)S(=O)(=O)c2ccc(/C=C/c3ccccc3)cc2O[C@@H]1CN(C)C(=O)C1CC1 7.63%
CCCNC(=O)N1C[C@@H](O)COC[C@@H]2O[C@H](CC(=O)N3CCC(Cc4ccccc4)CC3)CC[C@H]21 -18.4%
CC(C)(C)[S@@](=O)N1Cc2cc(C(=O)O)nc(-c3cccc(-c4cccc(F)c4)c3)c2[C@H]1CCO -23.9% [at 13.5 µM]
C[C@@H]1CCCCO[C@@H](CN(C)Cc2ccc(C(F)(F)F)cc2)[C@H](C)CN([C@@H](C)CO)C(=O)c2cc(NS(=O)(=O)c3ccc(F)cc3)ccc2O1 -8.51%
CC(=O)N(C)C[C@H]1Oc2ncc(C3=CCCC3)cc2C(=O)N([C@H](C)CO)C[C@H]1C -4.28%
C[C@@H]1CN([C@H](C)CO)C(=O)Cc2cc(NS(=O)(=O)c3ccc(F)cc3)ccc2O[C@@H]1CN(C)Cc1ccc(C(F)(F)F)cc1 -20.2%
CC(C)CC#Cc1ccc2c(c1)O[C@@H](CN(C)C(=O)NC1CCCC1)[C@H](C)CN([C@H](C)CO)S2(=O)=O -5.15%
Cc1ccc(S(=O)(=O)N(C)C[C@@H]2OCCCC[C@@H](C)Oc3ccc(NS(=O)(=O)c4ccccc4)cc3C(=O)N([C@@H](C)CO)C[C@@H]2C)cc1 15.3%
CN(C)CC#Cc1ccc([C@@H]2[C@@H](CO)N3CCCCN(C(=O)CN(C)C)C[C@H]23)cc1 -9.95%
C[C@H](CO)N1C[C@H](C)[C@@H](CN(C)CC2CCCCC2)Oc2c(NC(=O)CCCCCC(=O)Nc3ccccc3N)cccc2C1=O -6.67%
COc1cc2c(cc1OC)CN(C(=O)[C@@H]1[C@H]3C(=O)O[C@H](c4ccccc4)[C@H](c4ccccc4)N3[C@H](c3ccc(OCCO)cc3)[C@@]13C(=O)Nc1ccc(C#CCNC(N)=O)cc13)CC2 -12.1%
COCCNC(=O)c1cc2c(c(-c3cccc(-c4cccc(F)c4)c3)n1)[C@H](CCO)N(S(=O)C(C)(C)C)C2 (some centres undefined) -23.3%
